Dicer inh – inhibitors of human Dicer processing of pre-microRNA. Q9UPY3. cat-ELCCA pre-miR-21 Dicer processing, chemiluminescence; active compounds read high. z-score at 25 µM. 47,000 compounds, 6% hits; in the data active = z-score above about 3, passing the limit was not always enough;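 note: higher signal means more uncleaved substrate so more Dicer inhibition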
Of the large screens only hits and unclear results are named; the others gave an inactive call. Shown is part of a subset that was picked to be rich in hits.

Cc1ccccc1C1CC(=O)NC(SCc2ccccc2)=C1C#N (centres undefined)	none
Cc1cccc(C(=O)N(Cc2ccccc2)C(C)C)c1C	none
Cc1nc2c(cnn2-c2ccccc2)c(=O)n1/N=C/c1ccc2c(c1)OCO2	none
O=C1/C(=C/c2ccc(F)cc2)CN(Cc2ccccc2)C/C1=C\c1ccc(F)cc1	Dicer inh 4.2
O=C(Oc1cccc2cccnc12)c1ccccc1	none
COc1cccc(/C=C2/SC(=S)N(C)C2=O)c1O	Dicer inh 7.7
COc1cc(CN2CCN(Cc3ccco3)CC2)cc(OC)c1	none
CS(=N)(=O)c1ccc(Oc2cccc(F)c2C#N)cc1 (centres undefined)	none
S=C(N/N=C/c1cccc2ccccc12)Nc1c(Cl)cccc1Cl	none
C/C(=N\OC(=O)c1ccc(Cl)c(Cl)c1)c1ccc(F)c(F)c1	none
CCOC(=O)C1=C(C)NC2=C(C(=O)CC(c3ccc(Cl)cc3)C2)C1c1ccc(OCC)cc1 (centres undefined)	Dicer inh 3.37
NC(=S)N/N=C/c1cn(-c2ccccc2)nc1-c1ccccc1	none
Cc1ccc(S(=O)(=O)NNC(=S)Nc2ccc(Br)c(C)c2)cc1	none
CN(C)c1cc(-c2cccs2)oc(=O)c1Cl	none
COc1ccc(OC)c(NC(=O)C(Cl)Cl)c1	none
COc1ccc(O)c(C2=NN3C(C2)c2cc(Cl)ccc2OC3c2ccncc2)c1 (centres undefined)	none
CCCCSC1=C(C#N)C(=O)NC(CC(C)C)S1 (centres undefined)	none
COC(=O)c1sc(S(C)(=O)=O)c(C#N)c1-c1cc(C(C)(C)C)oc1C	none
COc1ccc(Oc2c(C(F)(F)F)oc3cc(OCC(=O)NC4CCCCC4)ccc3c2=O)cc1	none
CCOC(=O)/C(C#N)=C/c1ccc(Br)cc1	none
CC(C)C[C@H](NC(=O)c1ccc(Cl)cc1Cl)C(=O)O	none
O=C1Nc2ccccc2/C1=C/c1c(-c2ccc3ccccc3c2)[nH]c2ccccc12	none
CCOC(=O)NC(=S)Nc1cccc(C)n1	none
CCOC(=O)NC(=S)Nc1ccc(N2CC(C)OC(C)C2)cc1 (centres undefined)	none
C=CCNc1nc2c(c(=O)[nH]c(=O)n2C)n1CC(O)CO (centres undefined)	none
COc1ccc(CN2CCN(Cc3ccco3)CC2)c(OC)c1	Dicer inh 3.6
O=C(O)CN1C(c2ccccc2O)Nc2ccc(Br)cc2C1c1ccccc1 (centres undefined)	Dicer inh 3.1
Cc1nc(-c2ccc(-c3ccccc3)cc2)cs1	none
O=c1[nH]c(=O)n(-c2ccccc2)c2c1CN(Cc1ccco1)CN2	none
COc1ccc(C(=O)c2ccccc2)c(O)c1	none
CCCOc1ccc(C2N=C(N)Nc3nc4ccccc4n32)cc1 (centres undefined)	none
CCOC(=O)c1c(Nc2ccccc2OC)sc(C(=O)c2ccc(Br)cc2)c1N	none
CCc1ccc(S(=O)(=O)Nc2ccc(-c3cn4cccc(C)c4n3)cc2)cc1	Dicer inh 7.2
CC(C)(C)C(=O)CSc1nc(N)c(C(=O)C(C)(C)C)s1	none
O=C(O)[C@H]1CCCCN1C(=O)OCC1c2ccccc2-c2ccccc21	none
COc1ccc(C2C(C(=O)c3cc4ccccc4o3)=C(O)C(=O)N2CCN(C)C)cc1 (centres undefined)	none
S=c1nc(CCCCc2nc(=S)[nH][nH]2)[nH][nH]1	none
O=c1c2cc(-c3ccccc3)sc2[nH]c(=S)n1-c1ccccc1	Dicer inh 4.1
Cc1ccc(N2C(=O)C3C4c5ccccc5C(C(=O)O)(c5ccccc54)C3C2=O)cc1 (centres undefined)	none
O=C(CCCOc1ccccc1)Nc1ncn[nH]1	none
O=C(CCc1nc(-c2ccc(Cl)cc2)no1)NNC(=O)c1ccccc1-n1cccc1	none
COc1ccc(C2Nc3ccccc3NC3=C2C(=O)CC(c2ccc(OC)c(OC)c2)C3)cc1 (centres undefined)	none
O=C1c2cccc3cccc(c23)C(=O)N1CCCCO	none
Cc1ccc(O)c(C2=NN3C(C2)c2ccccc2OC3c2ccncc2)c1 (centres undefined)	none
Cc1cc(C)nc(SCC(=O)Nc2ncc3c(n2)CCCC3=O)n1	none
CC1CC(=O)N(C)c2ccccc2S1(=O)=O (centres undefined)	Dicer inh 4
CCCc1nc(N)c(C#N)c(-c2cccs2)c1CC	none
O=C(O)Cc1ccc2c3c(cccc13)CC2	none
O=C(Nc1ccccc1C(=O)O)OCC1c2ccccc2-c2ccccc21	Dicer inh 5.23
COc1cc(C2Nc3ccccc3NC3=C2C(=O)CC(C)(C)C3)ccc1OCc1ccccc1 (centres undefined)	none
NC(=O)CN1C(C(=O)c2ccccc2)=C(NCc2ccccc2)c2ccccc2S1(=O)=O	none
CCOc1ccc2nc(C)cc(Nc3ccc(N(C)C)cc3)c2c1	Dicer inh 4.5
CCOC(=O)c1ccc(-n2nc(C)cc2C)cc1	none
Cc1cc(C)c2ccc(NC(=O)c3ccc(C(F)(F)F)cc3)nc2n1	none
C=CCN1C(=O)C2(/C(=C(/O)c3ccc(C)c(F)c3)C(=O)C(=O)N2CC2CCCO2)c2ccccc21 (centres undefined)	none
CN(C)CCCN1C(=O)C(O)=C(C(=O)c2cccs2)C1c1ccncc1 (centres undefined)	none
Cc1nnc(N2C(=O)C(=O)/C(=C(/O)c3ccccc3)C2c2ccccc2F)s1 (centres undefined)	none
CCOc1ccc(C2C(C(=O)OC)=C(C)NC3=C2C(=O)CC(c2ccc(OC)c(OC)c2)C3)cc1 (centres undefined)	Dicer inh 3.19
Cn1cccc1CNCc1cccnc1	none
CSc1sc(Br)c2c1/C(=N/OC(C)=O)CC(C)(C)C2	none

High-throughput results: PubChem, Center for Chemical Genomics, University of Michigan
